The panel holds about 83,000 compounds, 20% with a hit somewhere; the sample as a whole holds those more often.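 Testing used 96-well plates and a 48-hour single-concentration exposure. Example: -40 means 40% of the starting cells died.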 The source made the active and inactive calls. Rule for the calls: active = growth percent below 10; inactive = the rest.
What follows are compounds tested on UACC-62 melanoma (assay: NCI-60 one-dose screen, 48 h (100 = growth as untreated, 0 = no growth, -100 = all killed)). Conditions: 10 µM unless noted.

SMILES	growth
COc1cc(OC)c2ccc(=O)oc2c1	95.5% (inactive)
Cc1cc(=O)[nH]c(NN=C2CCCC2)n1	100% (inactive)
Nc1ccc(C(=O)c2ccc(N)c(Br)c2)cc1Br	28.7% (inactive)
CCCC(=O)c1cc(C)ccc1OC	95.5% (inactive)
Nc1ccc(NC(=O)c2cccc(N)c2)cc1	96.5% (inactive)
CCOC(=O)/C(C#N)=C/c1cccc(C)c1	92% (inactive)
Nc1ccccc1C(=O)Nc1ccc(Cl)cc1Cl	88.7% (inactive)
CC1=CC(=O)c2ccccc2C1=O	100% (inactive)
COC(=O)Nc1nc2ccc(C(=O)c3cccs3)cc2[nH]1	34.2% (inactive)
CCOC(=O)C(C#N)Cc1ccccc1 (stereo not given)	111% (inactive)
Cc1nc2ccccc2c2nnc(SCC(=O)N(Cc3ccccc3)c3ccccc3)n12	84.7% (inactive)
CC1=C(/C=C/C(C)=C/C=C/C(C)=C/CO)C(C)(C)CCC1	99.2% (inactive)
COc1cc([C@@H]2c3cc4c(cc3[C@H](O)[C@H]3COC(=O)[C@H]23)OCO4)cc(OC)c1OC	40.5% (inactive)
CC1CCC(C(=O)O)N1 (stereo not given)	98.1% (inactive)

What follows are compounds tested on LOX IMVI melanoma in the same assay as above. Conditions: 10 µM.

SMILES	growth
COCCCC/C(=N\OCCN)c1ccc(C(F)(F)F)cc1	94.8% (inactive)
Cc1ccccc1N=C(c1ccccc1)C1C(=O)c2ccccc2C1=O	85.9% (inactive)
O=C(O)C(c1ccccc1)C(O)c1ccccc1 (stereo not given)	102% (inactive)
CC(C)(C)c1cc(O)c(C(C)(C)C)cc1O	98.1% (inactive)
O=C(CCNNC(=O)c1ccncc1)NCc1ccccc1	86.8% (inactive)
CCCNc1ccc(C2=NCCCN2)cc1	95.1% (inactive)
O=[N+]([O-])c1ccc(O)c(S(=O)(=O)O)c1	98.2% (inactive)
O=C(O)c1cccc([N+](=O)[O-])c1O	95.1% (inactive)
C/C=C/CC(C)C(O)C1C(=O)NC(CC)C(=O)N(C)CC(=O)N(C)C(CC(C)C)C(=O)NC(C(C)C)C(=O)N(C)C(CC(C)C)C(=O)NC(C)C(=O)NC(C)C(=O)N(C)C(CC(C)C)C(=O)N(C)C(CC(C)C)C(=O)N(C)C(C(C)C)C(=O)N1C (stereo not given)	0.362% (active)
O=[N+]([O-])c1ccc(N=Nc2ccccc2)cc1	92% (inactive)
O=C(CC(=O)c1ccccc1O)c1ccccc1	76.9% (inactive)
CCn1c(=O)n(C)c2c(=O)n(C)c(=O)n(C)c21	96.4% (inactive)
CCCCCCCCCCCCCCCCC1CC(=O)OC1=O (stereo not given)	103% (inactive)
O=C1c2ccccc2C(=O)N1OCc1ccccc1	109% (inactive)
C[C@@H](c1ccccc1)[C@@H](C(=O)O)c1ccccc1	98.4% (inactive)
CC(=O)C1CCCCC1	99.9% (inactive)
Nc1ccc(CC(=O)O)c(N)c1	101% (inactive)
CN(C)c1ccc(CNC(C(=O)c2ccccc2)c2ccccc2)cc1 (stereo not given)	95.1% (inactive)
CC(C)COC(=O)COC(=O)OCCOCCOC(=O)OCC(=O)OCC(C)C	106% (inactive)

SMILES	growth
S=C(Nc1ccccc1)N1CCCCC1	96.6% (inactive)
O=C(O)CCCc1ccccc1	102% (inactive)
COc1cc(OC)c2ccc(=O)oc2c1	96.6% (inactive)
Cc1cc(=O)[nH]c(NN=C2CCCC2)n1	110% (inactive)
Nc1ccc(C(=O)c2ccc(N)c(Br)c2)cc1Br	12.9% (inactive)
CCCC(=O)c1cc(C)ccc1OC	109% (inactive)
Nc1ccc(NC(=O)c2cccc(N)c2)cc1	89.9% (inactive)
O=C(N/N=C/c1ccccc1O)Nc1nn[nH]n1	96.4% (inactive)
CCOC(=O)/C(C#N)=C/c1cccc(C)c1	94.8% (inactive)
c1ccc(/C(=N\N=C(/c2ccccc2)c2cccs2)c2cccs2)cc1	88.4% (inactive)
Nc1ccccc1C(=O)Nc1ccc(Cl)cc1Cl	87.9% (inactive)
CC1=CC(=O)c2ccccc2C1=O	96.5% (inactive)
COC(=O)Nc1nc2ccc(C(=O)c3cccs3)cc2[nH]1	28.4% (inactive)
CCOC(=O)C(C#N)Cc1ccccc1 (stereo not given)	107% (inactive)
Cc1nc2ccccc2c2nnc(SCC(=O)N(Cc3ccccc3)c3ccccc3)n12	91.6% (inactive)
CC1=C(/C=C/C(C)=C/C=C/C(C)=C/CO)C(C)(C)CCC1	94.7% (inactive)
CC(=O)Nc1cccc(Cl)c1C	96.8% (inactive)
COc1cc([C@@H]2c3cc4c(cc3[C@H](O)[C@H]3COC(=O)[C@H]23)OCO4)cc(OC)c1OC	22% (inactive)
CC1CCC(C(=O)O)N1 (stereo not given)	99.2% (inactive)

What follows are compounds tested on SK-MEL-28 melanoma in the same assay as above. Conditions: 10 µM.

SMILES	growth
COCCCC/C(=N\OCCN)c1ccc(C(F)(F)F)cc1	117% (inactive)
Cc1ccccc1N=C(c1ccccc1)C1C(=O)c2ccccc2C1=O	89.4% (inactive)
O=C(O)C(c1ccccc1)C(O)c1ccccc1 (stereo not given)	103% (inactive)
CC(C)(C)c1cc(O)c(C(C)(C)C)cc1O	94.4% (inactive)
CCCNc1ccc(C2=NCCCN2)cc1	114% (inactive)
O=[N+]([O-])c1ccc(O)c(S(=O)(=O)O)c1	116% (inactive)
C/C=C/CC(C)C(O)C1C(=O)NC(CC)C(=O)N(C)CC(=O)N(C)C(CC(C)C)C(=O)NC(C(C)C)C(=O)N(C)C(CC(C)C)C(=O)NC(C)C(=O)NC(C)C(=O)N(C)C(CC(C)C)C(=O)N(C)C(CC(C)C)C(=O)N(C)C(C(C)C)C(=O)N1C (stereo not given)	-36.4% (active)
O=[N+]([O-])c1ccc(N=Nc2ccccc2)cc1	99.3% (inactive)
O=C(CC(=O)c1ccccc1O)c1ccccc1	99.3% (inactive)
CCn1c(=O)n(C)c2c(=O)n(C)c(=O)n(C)c21	118% (inactive)
CCCCCCCCCCCCCCCCC1CC(=O)OC1=O (stereo not given)	105% (inactive)
O=C1c2ccccc2C(=O)N1OCc1ccccc1	113% (inactive)
C[C@@H](c1ccccc1)[C@@H](C(=O)O)c1ccccc1	108% (inactive)
CC(=O)C1CCCCC1	102% (inactive)
Nc1ccc(CC(=O)O)c(N)c1	101% (inactive)
CN(C)c1ccc(CNC(C(=O)c2ccccc2)c2ccccc2)cc1 (stereo not given)	94.2% (inactive)
CC(C)COC(=O)COC(=O)OCCOCCOC(=O)OCC(=O)OCC(C)C	107% (inactive)

SMILES	growth
O=C(O)CCCc1ccccc1	111% (inactive)
COc1cc(OC)c2ccc(=O)oc2c1	115% (inactive)
Cc1cc(=O)[nH]c(NN=C2CCCC2)n1	113% (inactive)
CCCC(=O)c1cc(C)ccc1OC	105% (inactive)
Nc1ccc(NC(=O)c2cccc(N)c2)cc1	104% (inactive)
O=C(N/N=C/c1ccccc1O)Nc1nn[nH]n1	111% (inactive)
CCOC(=O)/C(C#N)=C/c1cccc(C)c1	109% (inactive)
Nc1ccccc1C(=O)Nc1ccc(Cl)cc1Cl	100% (inactive)
CC1=CC(=O)c2ccccc2C1=O	116% (inactive)
COC(=O)Nc1nc2ccc(C(=O)c3cccs3)cc2[nH]1	56.3% (inactive)
CCOC(=O)C(C#N)Cc1ccccc1 (stereo not given)	120% (inactive)
Cc1nc2ccccc2c2nnc(SCC(=O)N(Cc3ccccc3)c3ccccc3)n12	109% (inactive)
CC1=C(/C=C/C(C)=C/C=C/C(C)=C/CO)C(C)(C)CCC1	113% (inactive)
CC(=O)Nc1cccc(Cl)c1C	107% (inactive)
COc1cc([C@@H]2c3cc4c(cc3[C@H](O)[C@H]3COC(=O)[C@H]23)OCO4)cc(OC)c1OC	58.8% (inactive)
CC1CCC(C(=O)O)N1 (stereo not given)	95.4% (inactive)

— PubChem BioAssay (NCI)
